BAZ2B block – qHTS Assay for Inhibitors of BAZ2B; AlphaScreen BAZ2B-H3K14Ac peptide displacement; Potency, µM (top dose mostly 114 µM), without a hit: at the highest dose activity change, negative = inhibition, hits mostly inhibitors; 360,000 tested, 4.4% active; AID 504333, 2011; further: on the % scale 0 is the no-effect control and ±100 the full control effect; nearly all actives have a fitted effect of over 60% in size
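Multi-concentration screen (max 110 uM) measuring displacement of acetylated histone H3 peptide from BAZ2B by AlphaScreen, using 50 nM protein, 50 nM peptide and 10 ug/mL streptavidin donor plus Ni-chelate acceptor beads.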
G9a inh – qHTS Assay for Inhibitors of Histone Lysine Methyltransferase G9a. Potency, µM (doses to about 102 µM), for inactives: top-dose activity, negative = inhibition, hits mostly inhibitors. AID 504332, 2011. 350,000 tested, 8.8% active. G9a H3K9 monomethylation, AlphaScreen, 2 h. Histone-lysine N-methyltransferase EHMT2 (Homo sapiens), Q96KQ7; further: on the % scale 0 is the no-effect control and ±100 the full control effect; nearly all actives have a fitted effect of over 75% in size
Target sequence (Q96KQ7 913-1193 limits assumed): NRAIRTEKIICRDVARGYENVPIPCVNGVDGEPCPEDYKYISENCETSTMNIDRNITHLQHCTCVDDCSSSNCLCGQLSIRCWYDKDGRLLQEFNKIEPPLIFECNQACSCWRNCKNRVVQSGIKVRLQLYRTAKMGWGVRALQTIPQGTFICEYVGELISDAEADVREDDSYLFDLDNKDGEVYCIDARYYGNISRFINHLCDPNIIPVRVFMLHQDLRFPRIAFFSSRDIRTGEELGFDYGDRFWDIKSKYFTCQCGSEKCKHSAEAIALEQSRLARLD
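Signal arises when biotinylated H3K9 peptide, once monomethylated, bridges streptavidin donor and antibody-captured acceptor beads. Enzyme at 20 nM was preincubated 15 min with test compounds; peptide 500 nM and SAM 20 uM then reacted for 2 h.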
VDR inh – Inhibitors of the vitamin D receptor (VDR): qHTS; Potency, µM, inactives show max response, negative = inhibition, most hits filed as inhibitors; VDR-SRC2-3 peptide fluorescence polarization, 2 h; Vitamin D3 receptor (Homo sapiens), P11473; AID 504847, 2011; 400,000 tested, 0.93% active; further: on the % scale 0 is the no-effect control and ±100 the full control effect
Target sequence (P11473 whole entry, looked up): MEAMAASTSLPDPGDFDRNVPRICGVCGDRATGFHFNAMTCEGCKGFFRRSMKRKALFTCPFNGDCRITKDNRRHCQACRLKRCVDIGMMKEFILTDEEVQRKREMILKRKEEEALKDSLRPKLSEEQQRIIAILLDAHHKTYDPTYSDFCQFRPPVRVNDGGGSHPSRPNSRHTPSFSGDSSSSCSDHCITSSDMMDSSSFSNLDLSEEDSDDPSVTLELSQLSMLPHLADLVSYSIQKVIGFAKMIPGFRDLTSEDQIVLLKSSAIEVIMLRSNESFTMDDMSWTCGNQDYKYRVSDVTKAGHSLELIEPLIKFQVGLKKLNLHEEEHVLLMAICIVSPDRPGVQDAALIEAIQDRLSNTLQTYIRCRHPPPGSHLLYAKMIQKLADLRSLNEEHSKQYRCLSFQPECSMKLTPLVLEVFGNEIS
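VDR–SRC2-3 interaction, FP format. Cmpds 23 nl via pintool, brief spin, 2 h ambient incubation.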
JMJD2A Tudor inh – qHTS Assay for Inhibitors of JMJD2A-Tudor Domain | Lysine-specific demethylase 4A (Homo sapiens), O75164 | AlphaScreen JMJD2A-Tudor / H3K4me3 peptide binding | Potency, µM (series often up to 114 µM), without a hit: top-dose activity change, negative = inhibition, usual class: inhibitors | 390,000 tested, 4.4% active | AID 504339, 2011; further: on the % scale 0 is the no-effect control and ±100 the full control effect; nearly all actives have a fitted effect of over 50% in size
PLK1 PBD inh – qHTS for Inhibitors of PLK1-PDB (polo-like kinase 1 - polo-box domain): Primary Screen | 360,000 tested, 2.8% active | Potency, µM, without a hit: max response, negative = inhibition, most hits filed as inhibitors | AID 720504, 2013 | Serine/threonine-protein kinase PLK1 (Homo sapiens), P53350 | Plk1 PBD binding of FITC phosphopeptide, fluorescence polarization; further: series mostly up to about 57 µM; on the % scale 0 is the no-effect control and ±100 the full control effect; nearly all actives have a fitted effect of over 65% in size
HP1b binding inh – HTS for Inhibitors of HP1-beta Chromodomain Interactions with Methylated Histone Tails; 390,000 tested, 0.56% active; AlphaScreen HP1-beta / biotin-H3K9me3 peptide binding; Potency, µM (top dose mostly 114 µM), inactives show at the highest dose activity change, negative = inhibition, actives largely listed as inhibitors; further: nearly all actives have a fitted effect of over 70% in size
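AlphaScreen: HP1-beta (50 nM) preformed 30 min with biotin-H3(1-18)K9me3 peptide (50 nM) in PBS pH 7.4, 0.01% Tween-20. Compound added for 30 min at RT, then streptavidin donor/nickel chelate acceptor beads (10 ug/mL) for 30 min.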
TbPYK confirm – qHTS of Trypanosoma Brucei Inhibitors: Confirmatory Assay for Cherry-picked Compounds | shares compounds with PLK1 PBD inh | recombinant TbPYK, Kinase-Glo ATP luminescence | Potency, µM (doses to about 76.9 µM), without a hit: at the highest dose activity change, negative = inhibition, actives largely listed as inhibitors | 890 tested, 67% active | AID 720569, 2013; further: on the % scale 0 is the no-effect control and ±100 the full control effect; nearly all actives have a fitted effect of over 70% in size
TbPYK ADP-Glo – qHTS of Trypanosoma Brucei Inhibitors: Orthogonal Assay for Cherry-picked Compounds; shares compounds with PLK1 PBD inh; recombinant TbPYK, ADP-Glo luminescence, 60 min; Potency, µM (series often up to 76.9 µM), for inactives: at the highest dose activity change, negative = inhibition, most hits filed as inhibitors; 890 tested, 62% active; AID 720584, 2013; further: on the % scale 0 is the no-effect control and ±100 the full control effect; nearly all actives have a fitted effect of over 75% in size
Numbers without * were called inactive; ? = inconclusive; . = not tested or not shown; [ ] = another dose, or the depositor's remark. Only some compounds are listed: those with a hit (about 11% of all), similar ones and a draw of the others. The call rests on the fitted dose curve; in most records, active means well fitted curve in the direction sought with a large enough effect; inconclusive means small, poorly fitted or top-dose-only effect, or another doubt; inactive means no such curve, though single readings can be large; an effect the other way counts as inactive or inconclusive. Potency means the concentration at half of the fitted maximal effect.

SMILES	BAZ2B block	G9a inh	VDR inh	JMJD2A Tudor inh	PLK1 PBD inh	HP1b binding inh	TbPYK confirm	TbPYK ADP-Glo
CCOc1ccc(-c2c(=O)n(O)c3ccccc3[n+]2[O-])cc1	56.2µM*	10.3%[2.33 µM]	-6.0%	79.4µM*	?	4.4%	?	-14.6%
CN(C)c1ccc(/C=N/NC(=O)C2COc3ccccc3O2)o1 (stereo not drawn)	-7.0%	?	-18.2%	-9.7%	-15.1%	22.0%	?	35.5µM*
CCN(CC)C(=O)CSc1nc2sc3c(c2c(=O)n1CCOC)CCC3	-10.9%	.	4.0%	-22.6%	-8.9%	21.9%	.	.
Cc1cc(-c2cc(-c3ccc(Cl)cc3)nc(N)c2C#N)co1	?	?	?	39.8µM*	21.2µM*	-9.3%	-20.7%	39.8µM*
O=C(Cn1cc(S(=O)(=O)Cc2ccc([N+](=O)[O-])cc2)c2ccccc21)N1CCOCC1	-4.1%	8.91µM*	4.6%	-23.6%	-22.2%	39.9%	15.8µM*	25.1µM*
CCOC(=O)N1CCN(S(=O)(=O)c2cc([N+](=O)[O-])ccc2C)CC1	-25.5%	?	11.1%	7.5%	-3.6%	56.4%	.	.
O=C(O)/C=C/C(=O)Nc1ccc(Cl)c(C(=O)O)c1	?	?	10.2%	-14.8%	5.7%	32.6%	.	.
CCOC(=O)CN=C1CC(C)(C)CC2=C1Sc1ncnc(N(C)C)c1N2	?	4.47µM*	-13.0%	?	-20.5%	-2.6%	20µM*	14.1µM*
O=S(=O)(c1ccccc1)N1CCC2(CCN(c3cccc(-c4ccccc4)c3)CC2)CC1	.	-3.2%[12.7 µM]	-17.9%	.	.	.	.	.
Cc1nc(Nc2nc3ccccc3o2)nc(C)c1C	-29.3%	4.4%	?	?	29.9µM*	-16.3%	-15.6%	1.3%
Nc1ccc(S(=O)(=O)c2cc(O)c3ccccc3c2O)cc1	.	.	?	44.7µM*	2.67µM*	12.6µM*	12.6µM*	31.6µM*
O=C(O)/C=C/C(=O)NNC(=O)c1cc(-c2ccccc2)n[nH]1	-1.7%	20µM*	?	?	29.9µM*	25.1µM*	?	?
CC(=O)/C(=N\Nc1ccc(Cl)cc1Cl)Sc1nnc(-c2ccccc2)n1-c1ccccc1	-2.7%	?	-12.2%	-12.3%	-8.6%	35.4%	?	14.1µM*
CC(C)Cn1c(=O)c2sccc2n2c(CCCC(=O)NCc3ccccc3Cl)nnc12	-1.8%	3.2%[59 µM]	12.2%	5.9%	.	35.5%	.	.
Cc1ccc(/C=C2\C(=O)Nc3ccccc32)o1	39.8µM*	8.91µM*	-22.0%	44.7µM*	-18.8%	44.7µM*	?	?
COc1ccc(S(=O)(=O)Nc2ncccc2C)c2ccccc12	-27.1%	-5.9%[0.501 µM]	-7.6%	-13.7%	-5.4%	28.9%	.	.
Cc1nc(NC(=O)c2ccco2)sc1C(=O)O	4.6%	12.3%[59 µM]	-0.1%	-17.5%	-4.5%	12.0%	20µM*	-9.5%
O=C(CSc1nccn1-c1ccccc1)c1ccc(Cl)cc1	?	.	9.5%	-26.0%	-4.9%	-37.9%	.	.
Cc1ccc(NC(=O)CSc2nnc3nc(C)cc(C)n23)cc1	8.8%	-1.1%[59 µM]	-1.8%	-5.5%	.	59.1%	.	.
O=C(N[C@@H](Cc1ccccc1)C(=O)N1CCN(S(=O)(=O)c2ccccc2F)CC1)c1ccco1	.	.	3.9%	-15.1%	2.2%	25.4%	.	.
O=[N+]([O-])c1ccc(/C=N/Nc2nc(N3CCOCC3)nc(N3CCOCC3)n2)cc1	-4.7%	0.3%	.	.	.	.	.	.
CC1=CC(C)(C)NC(=S)N1c1cccc2ccccc12	-3.1%	-11.7%[59 µM]	10.6%	6.2%	0.9%	30.3%	.	.
CCOc1ccccc1N1CSC2=C(C#N)C(c3c(OC)ccc4ccccc34)CC(=O)N2C1 (stereo not drawn)	50.1µM*	0.562µM*	?	35.5µM*	18.9µM*	?	1.41µM*	1.78µM*
CC(C)(C)n1nnnc1C(c1cccnc1)N1CCN(c2ccccc2F)CC1 (stereo not drawn)	1.2%	-2.6%[59 µM]	-2.1%	-8.2%	-7.7%	31.6%	.	.
Cc1ccc(/C=C/C(=O)Nc2cccnc2)o1	1.1%	3.55µM*	-5.6%	?	?	?	28.2µM*	39.8µM*
SMILES	BAZ2B block	G9a inh	VDR inh	JMJD2A Tudor inh	PLK1 PBD inh	HP1b binding inh	TbPYK confirm	TbPYK ADP-Glo
CCc1ccc(N(CC(=O)NC2CCCC2)C(=O)CCC(=O)Nc2ccccn2)cc1	-2.7%	-5.0%	1.1%	-8.5%	-7.0%	9.2%	.	.
O=C(CSc1nc2c([nH]c3ccccc32)c(=O)n1-c1ccccc1)Nc1ccc2c(c1)OCCO2	2.4%	-2.6%[59 µM]	18.5%	-14.5%	.	22.0%[57 µM]	.	.
CC(=O)c1ccc(S(=O)(=O)NCCC(=O)OCC(=O)N2CCCC2=O)cc1	10.5%	-32.2%	-8.3%	-9.8%	6.1%	27.8%	.	.
O=C(CC1SC(N2CCCCC2)=NC1=O)Nc1cccc(C(=O)N2CCCC(C(F)(F)F)C2)c1 (stereo not drawn)	.	.	0.9%	-4.6%	4.8%	51.2%	.	.
O=S(=O)(Nc1ccccn1)c1cc(Cl)ccc1Cl	-1.1%	23.8%	-13.0%	12.3%	3.6%	20.2%	.	.
COc1ccc(C2=CC(=O)C[C@H](c3ccc(OC)c(OC)c3)C2)cn1	0.6%	9.1%[0.501 µM]	-3.9%	-16.9%	0.3%	11.4%	9.4%	-0.9%
O=S(=O)(c1ccc(OCC(O)CN2CCN(c3ccc(F)cc3)CC2)cc1)N1CCOCC1 (stereo not drawn)	1.4%	-12.0%	-1.5%	-14.4%	-3.7%	8.8%	.	.
CC(=O)Oc1ccc(N2C(=O)C3C4C=CC(CO)(O4)C3C2=O)cc1 (stereo not drawn)	13.9%	1µM*	44.7µM*	44.7µM*	26.7µM*	?	-48.2%	?
COCCn1c(C)cc(C(=O)COC(=O)c2ccc3ncsc3c2)c1C	56.2µM*	6.4%[12.7 µM]	-10.8%	?	2.38µM*	-32.5%	-0.9%	-0.5%
O=C(CSc1cc([N+](=O)[O-])cc(S(=O)(=O)Cc2ccccc2)c1)NC1CC1	-4.1%	?	-16.6%	-16.4%	?	1.4%	?	25.1µM*
Cc1ccc(/C=C/C(=O)NCCc2ccccc2)o1	?	8.91µM*	70.8µM*	28.2µM*	26.7µM*	?	?	?

Bioassay records (PubChem)
